According to PubChem BioAssay AID1224861 (National Center for Advancing Translational Sciences (NCATS), 2016):
Inconclusive results are not listed. Calls of active or inactive are those of the source. The call rests on the fitted dose curve; in most records, active means well fitted cell-killing curve with a large enough effect; inconclusive means small, poorly fitted or top-dose-only effect, or effect the other way; inactive means flat fitted curve, though single readings scatter.

experiment: Compound cytotoxicity measured by an ATP content assay as a counter-screen for lead compounds in human astrocytes; settings: human astrocytes viability, ATP luminescence; series mostly up to 46.1 µM; activity change, negative = cytotoxicity: at the top concentration
Procedure: National Center for Advancing Translational Sciences [NCATS] Johns Hopkins University School of Medicine Florida State University Assay Overview: Many compounds can cause cytotoxicity at high compound concentrations. […] The compound cytotoxicity may also cause side effects or toxicity in human. Thus, the compound cytotoxicity needs to be measured in each cell type and each compound incubation time - same as these in the compound screening assay. The compound cytotoxicity can be measured by cell viability assays such as the ATP content assay. We use an ATP content assay kit for cell viability measurement. It measures ATP content (level) in human astrocytes using a luminescence readout that is proportional to viable cell numbers. Decrease in the luminescence signal after the compound treatment indicates reduced cell viability and cell death caused by compound treatment.
Assay Protocol Summary: The medium for astrocytes contains AM basal medium (ScienCell, Cat.# 1801), AGS (ScienCell, Cat.# 1801), 10% FBS, and 1% Pen/Strep. The ATP content assay kit (PerkinElmer, Cat.# 6016731) was used to determine cell viability. The reagent was reconstituted and prepared as described by the manufacturer. Cells were seeded in 384- or 1536-well assay plates and cultured at 37 C with 5% CO2 for 16 to 20 hours. The typical cell seeding density in the 1536-well plate assay is 350 cells/well in 3 ul medium for astrocytes in the tissue cultured treated/PDL coated plates. Compounds were added to cells and incubated for a specific time such as 6, 24, or 72 hours before addition of the reagent mixture of the ATP content assay kit at 1:1 ratio. After incubation at room temperature for 10 minutes, the luminescence intensity in assay plates was measured using a ViewLux plate reader (PerkinElmer). […] The percentage inhibitions of the decreased cell viability by small molecules were then calculated that indicate compound cytotoxicity.

| Compound | activity change, negative = cytotoxicity | Potency |
| --- | --- | --- |
| O=C1C=CC[C@@H]2[C@H]3CCCN4CCC[C@@H](CN12)[C@@H]34 | 11% (inactive) | – |
| O=C(Nc1ccc(Br)cc1)c1cc(Br)cc(Br)c1O | – | 15.5 µM (active) |
| CC[n+]1c(-c2ccccc2)c2cc(N)ccc2c2ccc(N)cc21 | 14.2% (inactive) | – |
| Oc1ccc([C@H]2CNCc3c2ccc(O)c3O)cc1O | 10% (inactive) | – |
| O=C1CCC[C@@H]2[C@H]3CCCN4CCC[C@@H](CN12)[C@@H]34 | 13.7% (inactive) | – |
| CC(O)CN1CCN(CC(=O)[O-])CCN(CC(=O)[O-])CCN(CC(=O)[O-])CC1.[Gd+3] (centres undefined) | 13.1% (inactive) | – |
| Cc1ccc([N+](=O)[O-])[c]2c1[O][Hg]2 | – | 3.08 µM (active) |
| CC(C)N[C@@H]1CCn2c(=O)[nH]c3cccc(c32)[C@@H]1O | 14.5% (inactive) | – |
| COC1(CS(=O)c2ccccc2)CCN(CCc2c[nH]c3ccc(F)cc23)CC1 (centres undefined) | 6.46% (inactive) | – |
| O=c1c2ccccc2[se]n1-c1ccccc1 | – | 9.75 µM (active) |
| CN1CC[C@@]2(C)c3cc(OC(=O)Nc4ccccc4)ccc3N(C)[C@@H]12 | 10.3% (inactive) | – |
| COc1cccc2c1C(=O)c1c(O)c3c(c(O)c1C2=O)C[C@@](O)(C(=O)CO)CC3OC1CC(N2CCOC(OC)C2)C(O)C(C)O1 (some centres undefined) | -2.9% (inactive) | – |
| CC(C)[N+](C)(CCC(C(N)=O)(c1ccccc1)c1ccccc1)C(C)C | 5.53% (inactive) | – |
| COP(=S)(OC)SCN1C(=O)c2ccccc2C1=O | -1.28% (inactive) | – |
